Experimental data published in PubChem BioAssay AID1159580 (chemical genetic matrix, 2015).
Where “and” joins values, the source holds several entries; their conditions need not be identical. Equal entries are not always repeated. The whole screen tested about 5,500 compounds, of which about 2,000 (36%) were called active. Inconclusive results (about 18%) are left out. No stated cut-off is given here; in the data, active means normalized growth mostly below about 0.91 (no sharp cut-off); inconclusive means no clear call, values can overlap the other calls; inactive means mostly above about 0.92. Some of the results follow.

Assay: chemical genetic growth profiling, strain panel (AID 1159580);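 further: tested at 20 µM; growth read once vehicle control cultures reached saturation at 30 °C; 1 = growth at the plate median or of vehicle wells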
Conditions: S. cerevisiae deletion strains, growth OD

Measured: normalized growth

CC(=O)OCC(=O)[C@@]1(O)CCC2C3CCC4=CC(=O)CC[C@]4(C)[C@@]3(F)[C@@H](O)C[C@@]21C (stereo partly specified)
inactive: locus YAL021C, strain ccr4, stronger effect = lower value 1.03 | locus YAL026C, strain drs2, stronger effect = lower value 1.01 | locus YAL030W, strain snc1, stronger effect = lower value 1.01 | locus YBL061C, strain skt5, stronger effect = lower value 1.01 | locus YBR009C, strain hhf1, stronger effect = lower value 1.01 | locus YBR021W, strain FUR4, stronger effect = lower value 1.01 | locus YBR023C, strain chs3, stronger effect = lower value 1.03 | locus YBR171W, strain sec66, stronger effect = lower value 1.04 | locus YBR229C, strain ROT2, stronger effect = lower value 1 | locus YBR231C, strain swc5, stronger effect = lower value 0.993 | locus YBR279W, strain paf1, stronger effect = lower value 1.02 | locus YCL011C, strain gbp2, stronger effect = lower value 1.02 | locus YCL016C, strain dcc1, stronger effect = lower value 1.02 | locus YCL029C, strain bik1, stronger effect = lower value 0.995 | locus YCL061C, strain MRC1, stronger effect = lower value 1.02 | locus YCL069W, strain vba3, stronger effect = lower value 1.02 | locus YCR088W, strain abp1, stronger effect = lower value 1.01 | locus YDL005C, strain med2, stronger effect = lower value 1.02 | locus YDL035C, strain GPR1, stronger effect = lower value 0.992 | locus YDL040C, strain nat1, stronger effect = lower value 1 | locus YDL074C, strain BRE1, stronger effect = lower value 1.02 | locus YDL101C, strain DUN1, stronger effect = lower value 1.01 | locus YDL185W, strain tfp1, stronger effect = lower value 0.995 | locus YDL192W, strain arf1, stronger effect = lower value 1 | locus YDR001C, strain nth1, stronger effect = lower value 1.01 | locus YDR069C, strain doa4, stronger effect = lower value 1.01 | locus YDR101C, strain arx1, stronger effect = lower value 0.981 | locus YDR137W, strain rgp1, stronger effect = lower value 1.02 | locus YDR159W, strain sac3, stronger effect = lower value 0.997 | locus YDR162C, strain NBP2, stronger effect = lower value 0.998 | locus YDR195W, strain ref2 1 | locus YDR297W, strain sur2, stronger effect = lower value 1 | locus YDR318W, strain mcm21, stronger effect = lower value 1 | locus YDR334W, strain swr1, stronger effect = lower value 1.03 | locus YDR335W, strain msn5, stronger effect = lower value 1.01 | locus YDR388W, stronger effect = lower value 1 | locus YDR392W, strain spt3, stronger effect = lower value 0.989 | locus YDR502C, strain sam2, stronger effect = lower value 1 | locus YEL003W, strain gim4, stronger effect = lower value 1 | locus YEL037C, strain rad23, stronger effect = lower value 1.01 | locus YEL061C, strain CIN8 (second series), stronger effect = lower value 1.01 | locus YEL061C, strain CIN8, stronger effect = lower value 1 | locus YER015W, strain faa2, stronger effect = lower value 1 | locus YER016W, strain bim1, stronger effect = lower value 1 | locus YER110C, stronger effect = lower value 1 | locus YER111C, strain swi4, stronger effect = lower value 1.02 | locus YER155C, strain BEM2 (second series), stronger effect = lower value 1.01 | locus YER155C, strain BEM2, stronger effect = lower value 1.01 | locus YER167W, strain BCK2, stronger effect = lower value 1.01 | locus YFR010W, strain ubp6, stronger effect = lower value 1.02 | locus YGL078C, strain dbp3, stronger effect = lower value 1.01 | locus YGL086W, strain mad1, stronger effect = lower value 0.989 | locus YGL167C, strain pmr1, stronger effect = lower value 1.01 | locus YGL173C, strain kem1, stronger effect = lower value 1.02 | locus YGL227W, strain vid30, stronger effect = lower value 1.02 | locus YGL240W, strain doc1, stronger effect = lower value 1.01 | locus YGL248W, strain PDE1, stronger effect = lower value 1.01 | locus YGL253W, strain hxk2, stronger effect = lower value 1.01 | locus YGR135W, strain pre9, stronger effect = lower value 1.03 | locus YGR252W, strain gcn5, stronger effect = lower value 1.05 | locus YHR013C, strain ard1, stronger effect = lower value 1.04 | locus YHR027C, strain rpn1, stronger effect = lower value 1.03 | locus YHR030C, strain SLT2, stronger effect = lower value 0.997 and 1.01 | locus YHR079C, strain IRE1 (second series), stronger effect = lower value 1.01 | locus YHR079C, strain IRE1, stronger effect = lower value 0.995 | locus YHR094C, strain hxt1, stronger effect = lower value 1.01 | locus YHR129C, strain ARP1, stronger effect = lower value 1.01 | locus YHR142W, strain chs7, stronger effect = lower value 1.01 | locus YHR200W, strain rpn10, stronger effect = lower value 0.996 | locus YIL066C, strain RNR3, stronger effect = lower value 0.995 | locus YIL073C, strain SPO22, stronger effect = lower value 1.03 | locus YIL125W, strain kgd1, stronger effect = lower value 1 | locus YIR030C, strain dcg1, stronger effect = lower value 0.998 | locus YJL092W, strain hpr5, stronger effect = lower value 1.02 | locus YJL095W, strain BCK1 (second series), stronger effect = lower value 1.01 | locus YJL095W, strain BCK1, stronger effect = lower value 1.03 and 1 | locus YJL115W, strain asf1, stronger effect = lower value 1.03 | locus YJL129C, strain trk1, stronger effect = lower value 1.03 | locus YJL134W, strain LCB3, stronger effect = lower value 1.01 | locus YJL154C, strain vps35, stronger effect = lower value 1.01 | locus YJL164C, strain tpk1, stronger effect = lower value 1.01 | locus YJL166W, strain qcr8, stronger effect = lower value 1.02 | locus YJL168C, strain set2, stronger effect = lower value 1.01 | locus YJL187C, strain SWE1 (second series), stronger effect = lower value 1.01 | locus YJL187C, strain SWE1, stronger effect = lower value 1.01 | locus YJR043C, strain POL32, stronger effect = lower value 0.993
